Results published in the supplement of paper PMC9897528.

Each molecule was assayed on Scedosporium aurantiacum CBS 136046 (assay: growth inhibition relative to DMSO control (OD600); higher = more antifungal activity, active = 80 or more; extreme values may be limits of the assay). Conditions: 5 µM; 72 h; 37 °C.
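Further: conidia screened in RPMI 1640 medium under 5% CO2, growth read by spectrophotometer, medium with 0.5% DMSO serving as the untreated reference.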

Growth inhibition, inactive:
CC(C)(C)NC(=O)[C@@H]1C[C@@H]2CCCC[C@@H]2CN1C[C@@H](O)[C@H](Cc1ccccc1)NC(=O)[C@H](CC(N)=O)NC(=O)c1ccc2ccccc2n1 15%
O=C(O)/C=C/C=C/c1cccc(Oc2cc(Cl)cc(Cl)c2)c1 13.8%
CS(=O)(=O)c1ccc(Oc2ccc(Cl)cc2)cc1 15.2%
CCCCc1ccc(S(=O)(=O)Nc2cc(C)on2)cc1 2.13%
O=c1cc(Nc2ccc3ccccc3c2)[nH]c(=O)[nH]1 0.738%
Nc1nnnn1CCOc1c2[nH]c3ccc(Cl)cc3c2cc2c1[nH]c1ccc(Cl)cc12 49.3%
CC(C)(C)c1ccc(C(Cn2cccc(C(F)(F)F)c2=O)NC2Cc3ccccc3C2)cc1 (centres undefined) 28.9%
O=C1NC(=S)N/C1=C\c1cc(Br)cc(Br)c1O 12.6%
Cc1ncc([N+](=O)[O-])n1CC(C)O (centres undefined) 22.7%
CC(C)Oc1ccc(-n2cnc3cc(/C=C\c4ccc(C(C)(C)O)cc4)ccc32)cc1 28.5%
CC(=O)N1c2ccccc2NC2=C(C(=O)CC(C)(C)C2)C1c1ccc(OCc2ccccc2)cc1 (centres undefined) 15.4%
O=C1CCC(N2C(=O)c3ccccc3C2=O)C(=O)N1 (centres undefined) 22.9%
COc1cc(C)c2c(Oc3cccc(C(F)(F)F)c3)c(OC)cc(NC(C)CCCN)c2n1 (centres undefined) 33.4%
COc1cc(Cc2cc(N)nc(N)n2)cc(OC)c1OC 11.7%
CC(C)Nc1nc2cc(Cl)c(Cl)cc2n1[C@H]1O[C@@H](CO)[C@H](O)[C@@H]1O 8.22%
O=C(NCc1ccc2c3c(cccc13)C(=O)N2)c1cccs1 17%
CNCC(=O)OCc1cccnc1N(C)C(=O)OC(C)[n+]1cnn(C[C@](O)(c2cc(F)ccc2F)[C@@H](C)c2nc(-c3ccc(C#N)cc3)cs2)c1 (some centres undefined) 59.5%
O=c1nc(N2CCN(CC3CCCCC3)CC2)sc2c([N+](=O)[O-])cc(C(F)(F)F)cc12 28.5%
OB1OCc2c1ccc(Cl)c2F 0.00748%
COc1ccccc1NC(=O)c1ccccc1Sc1ccc([N+](=O)[O-])cc1 22.6%
O=C(NO)C1(CS(=O)(=O)c2ccc(Oc3ccc(Cl)cc3)cc2)CCOCC1 7.63%
O=C(Nc1ccc(F)cc1)c1nn(-c2ccccc2)c(=O)cc1Cl 32.8%
c1ccc(-c2nnc3c4ccccc4c(N4CCNCC4)nn23)cc1 23.6%
O=C(CCCC(F)(F)F)N1CCC(c2nc(-c3nccs3)no2)CC1 4.66%
